Assay outcomes deposited in PubChem by National Center for Advancing Translational Sciences (NCATS).
The list is not random: actives were taken first. Their share in the collection is about 0.77%.
Vif-APOBEC3G blk = Vif-A3G binding inhibition; HeLa A3G-eYFP + Vif (tagged APOBEC3G with the HIV-1 protein that degrades it), YFP fluorescence, overnight; Potency, µM (highest dose often 46.1 µM), without a hit: top-dose activity, negative = active, most hits filed as inhibitors; actives 0.076% (n = 410,000); AID 602310; note: potency is the fitted concentration of half-maximal effect; % is set by controls: 0 for no effect and ±100 for the full control effect; nearly all actives have a fitted effect of over 60% in size
Target sequence (Q9HC16 whole entry, looked up): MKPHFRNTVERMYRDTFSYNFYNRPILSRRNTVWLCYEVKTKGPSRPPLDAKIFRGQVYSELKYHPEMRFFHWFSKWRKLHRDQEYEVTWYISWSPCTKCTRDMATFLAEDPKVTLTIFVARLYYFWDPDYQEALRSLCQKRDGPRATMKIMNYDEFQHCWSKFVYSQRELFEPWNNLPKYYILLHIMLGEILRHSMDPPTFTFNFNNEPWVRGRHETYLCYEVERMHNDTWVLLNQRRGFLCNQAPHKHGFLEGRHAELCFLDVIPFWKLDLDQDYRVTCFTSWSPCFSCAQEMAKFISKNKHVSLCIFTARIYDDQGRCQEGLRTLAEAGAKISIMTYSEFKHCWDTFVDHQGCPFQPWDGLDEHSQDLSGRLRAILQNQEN
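Read-out is eYFP fluorescence (Ex 488/Em 500-530) from Vif-expressing HeLa A3G-eYFP cells; more signal means A3G escaped Vif-mediated degradation. Cells plated overnight, compound pinned in, incubated overnight at 37 deg C.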
GCN5L2 inh = inhibitors of human GCN5L2 histone acetyltransferase; Q92830; GCN5L2 HAT assay, ThioGlo1 CoA-SH fluorescence; Potency, µM (doses to about 58.9 µM), for inactives: at the top dose activity change, negative = inhibition, actives largely listed as inhibitors; actives 0.21% (n = 390,000); AID 504327; note: potency is the fitted concentration of half-maximal effect; % is set by controls: 0 for no effect and ±100 for the full control effect
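GCN5L2 (20nM final) in 50mM HEPES, 0.1mM EDTA pH 7.5, 0.01% Tween-20 was preincubated 15 min at room temperature with compound, then given ThioGlo1 (50uM), H3(1-25) peptide (75uM) and acetyl-CoA (70uM); CoA-thiol fluorescence (Ex340/Em540) was read at 0 and 20 min.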
RGS12 GoLoco inh = RGS12 GoLoco-Gai1 interaction inhibition; P63096; Gai1:RGS12 GoLoco peptide FP, rhodamine, 10 min; Potency, µM (top dose mostly 61.6 µM), without a hit: at the top dose activity, negative = inhibition, hits mostly inhibitors; actives 0.44% (n = 230,000); active = well fitted inhibition curve with a large enough effect, not every such curve was filed as active; inactive = no such curve, though single readings can be large or run the other way; note: potency is the fitted concentration of half-maximal effect; % is set by controls: 0 for no effect and ±100 for the full control effect; nearly all actives have a fitted effect of over 30% in size
Target sequence (P63096 whole entry, looked up): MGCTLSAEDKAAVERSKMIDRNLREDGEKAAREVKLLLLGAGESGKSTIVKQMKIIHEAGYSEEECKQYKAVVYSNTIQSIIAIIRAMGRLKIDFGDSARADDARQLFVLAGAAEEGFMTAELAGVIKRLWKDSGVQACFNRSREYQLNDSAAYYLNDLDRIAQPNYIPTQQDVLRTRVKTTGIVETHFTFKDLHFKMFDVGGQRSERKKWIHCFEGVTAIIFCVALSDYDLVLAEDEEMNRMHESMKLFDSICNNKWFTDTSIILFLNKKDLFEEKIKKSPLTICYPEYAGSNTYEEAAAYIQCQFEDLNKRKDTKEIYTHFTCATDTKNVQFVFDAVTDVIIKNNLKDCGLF
PKM2 activator = PKM2 (human) enzyme activation; P14618; purified PKM2, Kinase-Glo ATP luminescence, activation; response scale: 0% is enzyme alone, no compound; Potency, µM (top dose mostly 57.5 µM), inactives show at the highest dose activation, actives largely listed as activators; actives 0.34% (n = 260,000); AID 1631; note: potency is the fitted concentration of half-maximal effect; % is set by controls: 0 for no effect and ±100 for the full control effect; nearly all actives have a fitted effect of over 55% in size
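hPK-M2, >95% pure; 0.1 mM ADP / 0.5 mM PEP final; imidazole pH7.2 buffer w/ 7 mM MgCl2, 50 mM KCl; 1 h RT; Kinase-Glo lum. Intermediate enzyme activity for dual inhibitor/activator qHTS.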
IL2 activator = IL-2 activation. IL-2 activation reporter assay, cell-based qHTS; stimulated with anti-CD3/CD4/CD28 beads; in transgenic mouse T cells. activation, % (series mostly up to about 46 µM). actives 0.065% (n = 360,000). AID 652025; in the data active = activation above about 50%; inconclusive = mostly about 30% to 49%; note: 0% is about no effect
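Readout: EGFP and DsRed signals by fluorescent plate cytometry. Unstimulated transgenic mouse T cells received compound 60 min before antibody-bead stimulation, then incubated 18 h at 37 degrees C.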
Vif-A3F inh = blocks the Vif interaction with APOBEC3F; HeLa A3F-eYFP + Vif (tagged APOBEC3F with the HIV-1 protein that degrades it), YFP fluorescence increase; Potency, µM (series often up to 46.1 µM), inactives show at the highest dose activity, negative = active; actives 0.2% (n = 390,000); note: potency is the fitted concentration of half-maximal effect; % of control where 0% means no effect; nearly all actives have a fitted effect of over 65% in size
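HeLa cells stably expressing A3F-eYFP plus Vif, plated and incubated overnight at 37 deg C, then exposed to compounds overnight at 37 deg C. Blocked degradation read as raised yellow fluorescence (Ex 488/Em 500-530).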
Numbers without * were called inactive; ? = inconclusive; . = no result given; ! = repeats disagree; [ ] = dose if it differs, or a comment. Unless noted, calls come from the whole dose curve; as a rule, active = well fitted curve in the direction sought with a large enough effect; inconclusive = small, poorly fitted or top-dose-only effect, or another doubt; inactive = no such curve, though single readings can be large; an effect the other way counts as inactive or inconclusive.

SMILES	Vif-APOBEC3G blk	GCN5L2 inh	RGS12 GoLoco inh	PKM2 activator	IL2 activator	Vif-A3F inh
O=C1NC(=O)C(Cc2ccccc2)(c2cccnc2)N1 (centres undefined)	1.0%	-18.2%	7.1%	-19.3%	2.1	10.8%
Cc1nc2cc(NC(=O)N3CCCC3)ccc2n1C	2.0%	-0.7%	-0.4%	-2.7%	-0.7	0.6%
Cn1c(=O)[nH]c(=O)c2c1[nH]c(=S)n2CCCc1ccccc1	-4.1%	15.8µM*	.	-13.7%	-3.9	-2.0%
CN(C)CCNc1ccc2ncn3c4ccc(O)cc4c(=O)c1c23	?	.	.	.	3.7	25.1µM*
CC(=O)Nc1ccc(S(=O)(=O)Nc2cc(C)cn(Cc3ccccc3)c2=O)cc1	-13.6%	-1.7%	.	0.4%	-1.1	22.4µM*
CN(C)c1ccc(-c2csc(C(O)c3cccc(Cl)c3)n2)cc1 (centres undefined)	-12.6%	.	.	.	-0.7	.
CC(=O)N1CCCc2cc(S(=O)(=O)Nc3ccccc3C)ccc21	5.9%	-8.6%	.	4.3%	1.5	10.6%
COc1ccc(CNC(=O)C(c2ccc(C)o2)N(Cc2cccs2)C(=O)Cc2cccs2)cc1 (centres undefined)	-8.7%	-8.4%	19.1%	10µM*	-4.1	2.4%
COc1cccc(NC(=O)C2CCCC2)c1	-0.9%	-0.5%	.	.	-0.9	-3.9%
Cc1cc(C(F)(F)F)c2c(N)c(C(=O)Nc3cc(C)on3)sc2n1	-15.7%	-4.0%	3.0%	-1.8%	27.6	11.2µM*
CC(C)N1CCc2c(sc(NC(=O)c3cc4cc([N+](=O)[O-])ccc4s3)c2C(N)=O)C1	8.91µM*	-3.4%	8.9%	-1.1%	-2.1	?
COc1ccc(C(=O)/C=C/Nc2ccc([N+](=O)[O-])cc2C)c(OC)c1	-2.8%	1.1%	7.4%	2.7%	-3.6	22.4µM*
CCOC(=O)C1(CC)NC(c2ccco2)C2C(=O)N(c3ccc(C)cc3)C(=O)C21 (centres undefined)	-0.2%	-1.0%	36.4%	-5.6%	-1.7	-10.6%
CCCCNc1ccc(S(N)(=O)=O)cc1[N+](=O)[O-]	.	-2.6%	-5.1%	?	.	.
O=C(c1cccs1)N(Cc1ccco1)Cc1cc2ccccc2[nH]c1=O	-2.7%	-9.9%	-2.3%	22.4µM*	-2.5	-3.6%
CN1CCc2c(sc(NC(=O)c3cc4cc([N+](=O)[O-])ccc4s3)c2C(N)=O)C1	.	-20.7%	0.7%	1.3%	.	.
COC(=O)c1cccc(N2CCCC2=O)c1	0.8%	41.7%	10.6%	-2.9%	2.1	?
CCCCCCCC/C=C\CCCCCCCC(=O)O	1.4%	31.6µM*!	3.0%	-8.0%	-0.3	-6.4%
COc1cccc(Nc2nc(-c3ccccc3O)nc3ccccc23)c1	0.5%	-8.3%	.	.	64.1*	1.6%
CCn1c(=O)c(=O)n(CC)c2cc(S(=O)(=O)Nc3cccc(OC)c3)ccc21	3.8%	-6.3%	-5.8%	?	-1.8	5.9%
Oc1c(I)cc(I)c2cccnc12	1.0%	-1.0%	9.4%	-2.6%	-0.6	-1.7%
Cc1cc2nc3c(=O)[nH]c(=O)nc-3n(CC(O)C(O)C(O)CO)c2cc1C (centres undefined)	.	?	14.1µM*	.	.	.
Clc1nssc1=Nc1ccccc1	1.3%	3.98µM*	-25.3%	12.6%	-0.8	?
Cc1cc(N2C(=O)CC(Cc3ccc(Cl)cc3)C2=O)no1 (centres undefined)	-5.5%	-12.7%	0.3%	0.2%	-2.0	3.3%
Cc1ccc(Cn2c(=N)c(S(=O)(=O)c3ccc(Br)cc3)cc3c(=O)n4ccccc4nc32)cc1	4.5%	7.7%	.	.	95.0*	-7.5%
SMILES	Vif-APOBEC3G blk	GCN5L2 inh	RGS12 GoLoco inh	PKM2 activator	IL2 activator	Vif-A3F inh
Oc1ccc(Nc2nc(-c3ccc4ccccc4c3)cs2)cc1	.	-13.8%	9.4%	-12.3%	.	.
O=c1[nH]c(NCc2ccco2)nnc1Cc1ccccc1Cl	12.6µM*	.	-2.3%	-1.4%	-0.7	.
COc1ccc(S(=O)(=O)N(CC(=O)NCc2ccncc2)c2ccc(C)cc2)cc1OC	1.5%	-1.7%	.	.	-2.4	-7.4%
COc1cccc2c1C(=O)c1c(O)c3c(c(O)c1C2=O)C[C@@](O)(C(C)=O)C[C@@H]3O[C@H]1C[C@H](N)[C@H](O)[C@H](C)O1	6.2%	?	1.58µM*	-1.3%	-0.4	-2.9%
C[N+]1(CCCC[N+]2(C)CCCCCCC2)CCCCCCC1	.	.	7.0%[14.2 µM]	.	.	.
C=C(C)C(=O)OC[C@@H]1CCC[N@+]2(C)CCCCC12 (some centres undefined)	.	.	-12.6%	.	.	.
Cc1n[nH]c(C)c1N1C(=O)c2cccc3c(N4CCCCCC4)ccc(c23)C1=O	?	0.1%	20µM*	2.5%	?	?
CCCC(=O)OC[C@@H](OC(=O)CCC)[C@@H](OC(=O)CCC)[C@H](Cn1c2nc(=O)[nH]c(=O)c-2nc2cc(C)c(C)cc21)OC(=O)CCC	.	-28.2%	.	.	.	.
COc1cccc(N2CCN(Cc3nc4scc(-c5ccccc5)c4c(=O)[nH]3)CC2)c1	8.91µM*	-7.2%	20.1%	-1.3%	-1.1	-19.5%
Cc1cccc(NS(=O)(=O)c2ccc3c(c2)n(C)c(=O)n3C)c1C	-1.3%	1.6%	.	.	.	-6.9%
Cc1ccc(-n2nc3c(c2NC(=O)c2cccs2)CSC3)cc1	2.2%	3.55µM*	1.6%	0.9%	-1.8	-5.5%
O=S1(=O)Nc2c(ccc3cccnc23)-c2ccccc21	7.08µM*	-12.9%	13.5%	0.1%	-3.5	-0.9%
O=C1c2ccccc2C(=O)c2c(O)c(O)cc(O)c21	-0.5%	7.94µM*!	6.7%	.	1.7	-4.6%
O=C(O)c1ccccc1NS(=O)(=O)c1ccc(NNC(=S)Nc2ccc(OC(F)F)cc2)c([N+](=O)[O-])c1	0.0%	22.4µM*	7.7%	-29.9%	-1.2	14.2%
O=C1CSC(=Nc2ccc(Cl)cc2)N1	-14.2%	-14.1%	.	-2.2%	0.1	-1.8%
COc1ncc2nc(-c3cccs3)c(=O)n(CCC#N)c2n1	.	35.5µM*	-3.5%	.	.	.
N=c1c(S(=O)(=O)c2ccc(Br)cc2)cc2c(=O)n3ccccc3nc2n1Cc1ccccc1	-3.7%	-2.0%	.	0.2%[0.46 µM]	-3.7	-6.0%
O=C1c2ccccc2C(=O)c2c(/C=C/N3CCCCC3)ccnc21	?	.	.	.	0.5	22.4µM*
O=C1C(=Cc2cccn2-c2ccccc2)C(=O)c2ccccc21	?	-8.4%	-5.9%	-15.8%	0.1	28.2µM*
O=C1c2ccccc2-c2cccnc21	-6.5%	-1.5%	.	.	-3.2	1.0%
Cc1cc(N/N=C/c2ccc([N+](=O)[O-])o2)nc2ccccc12	11.2µM*	-7.7%	96.5%	-6.5%	-0.2	?
